Shown is part of a subset that was picked to be rich in hits.
HT1080 IDH1KD tx – HT-1080 IDH1 knockdown cell toxicity (counter line) | HT-1080 IDH1 knockdown viability, ATP luminescence, 48 h | Potency, µM (highest dose often 46.1 µM), for the others: at the highest dose activity, negative = toxicity, usual class: cytotoxic | 360,000 tested, 2% active;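 also: potency is read from the fitted curve at half-maximal effect; 0% = DMSO wells and -100% = cell-free medium wells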
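After a 2 h attachment period, IDH1KD HT-1080 cells took pin-transferred compound for 48 h at 37 °C; ATP-based luminescence after 10 min room-temperature reagent incubation reported viability.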
TDP1 cell CPT – growth inhibition of DT40 Tdp1-/-;hTDP1 cells with camptothecin (screen for TDP1 inhibitors); chicken DT40 Tdp1-/-;hTDP1 cells + 20 nM CPT, ATP luminescence, 48 h; Potency, µM (titrated, usually from 46.2 µM), for inactives: at the highest dose activity change, negative = growth inhibition, hits mostly inhibitors; 420,000 tested, 12% active; AID 686979; also: potency is read from the fitted curve at half-maximal effect; nearly all actives have a fitted effect of over 55% in size
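Chicken DT40 Tdp1-/- cells stably complemented with human TDP1 were seeded at 400 cells/well in medium containing 20 nM camptothecin, exposed to pin-transferred compounds, and grown at 37 °C for at least 48 hr. Viability was read as ATP luminescence.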
IL-1B inflam inh – inhibitors of inflammasome signaling (IL-1 beta secretion); activity change, % at 57.5 µM; 360,000 tested, 4.7% active; THP-1 LPS/ATP IL-1B secretion, AlphaLISA, 16 h; active compounds read low; in the data active = activity change below about -50%; inconclusive = mostly about -30% to -49%
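THP-1 cells pretreated 1 hr with compounds (up to 57.5 uM final), then stimulated with LPS (250 ng/mL final) plus ATP (1.25 mM final); secreted IL-1B measured by AlphaLISA after 16 hr, decreased signal indicating inhibition.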
HT1080-NT tox – kills 2HG-producing HT-1080-NT fibrosarcoma cells; AID 686970; 360,000 tested, 1.6% active; HT-1080-NT fibrosarcoma viability, CellTiter-Glo ATP luminescence, 48 h; Potency, µM (titrated, usually from 46.1 µM), for inactives: top-dose activity, negative = less viability, most hits filed as cytotoxic;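 also: NT is the 2HG producing partner of a matched IDH1 knockdown line; potency is read from the fitted curve at half-maximal effect; 0% = DMSO-treated cells and -100% = media-only wells without cells; nearly all actives have a fitted effect of over 55% in size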
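750 cells/well, RPMI + 5% FBS; 2 h settle, compound pin-transfer, 48 h at 37 degrees C. CellTiter-Glo 10 min RT, luminescence. Normalized to DMSO and media-only wells.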
ALOX12 inh – ALOX12 (human) lipoxygenase inhibition | P18054 | purified 12hLO, xylenol orange hydroperoxide absorbance | Potency, µM (series often up to 108 µM), without a hit: top-dose activity change, negative = inhibition, hits mostly inhibitors | 580,000 tested, 1.1% active; also: potency is read from the fitted curve at half-maximal effect
Target sequence (P18054 whole entry, looked up): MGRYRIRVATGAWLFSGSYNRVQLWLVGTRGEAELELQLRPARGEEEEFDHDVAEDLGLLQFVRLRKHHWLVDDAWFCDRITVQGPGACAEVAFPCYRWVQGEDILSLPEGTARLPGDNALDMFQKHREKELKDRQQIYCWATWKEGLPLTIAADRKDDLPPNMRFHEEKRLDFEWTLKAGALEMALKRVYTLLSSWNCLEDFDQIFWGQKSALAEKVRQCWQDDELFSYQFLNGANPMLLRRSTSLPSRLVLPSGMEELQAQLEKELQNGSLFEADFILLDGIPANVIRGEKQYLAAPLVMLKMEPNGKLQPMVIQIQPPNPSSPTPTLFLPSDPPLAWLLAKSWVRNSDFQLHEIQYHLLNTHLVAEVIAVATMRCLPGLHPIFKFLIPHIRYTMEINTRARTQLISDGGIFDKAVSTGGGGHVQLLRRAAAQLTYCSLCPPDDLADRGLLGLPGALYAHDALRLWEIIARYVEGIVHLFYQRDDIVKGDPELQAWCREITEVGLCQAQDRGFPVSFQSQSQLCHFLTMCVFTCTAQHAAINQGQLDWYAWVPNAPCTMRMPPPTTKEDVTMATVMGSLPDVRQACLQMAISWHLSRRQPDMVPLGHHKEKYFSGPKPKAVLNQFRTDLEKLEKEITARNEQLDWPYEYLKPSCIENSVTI
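Purified human 12hLO at 150 nM in 25 mM Hepes, 0.01% Triton X-100, pH 7.0, preincubated 15 min at room temperature with compound. Reaction started with 40 uM arachidonic acid, 30 min at room temperature. Hydroperoxide measured by Fe-xylenol orange, 573/405 nm absorbance ratio.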
TDP1 cell noCPT – qHTS for Inhibitors of human tyrosyl-DNA phosphodiesterase 1 (TDP1): qHTS in cells in absence of CPT | DT40 Tdp1-/- hTDP1 cells, no CPT, ATP luminescence, 48 h | AID 686978, 2013 | 420,000 tested, 15% active | Potency, µM (doses to about 46.2 µM), for the others: top-dose activity change, negative = growth inhibition, hits mostly inhibitors; also: potency is read from the fitted curve at half-maximal effect; nearly all actives have a fitted effect of over 55% in size
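Readout: luminescence from CellTiter-Glo after 30 min in the dark at RT. Cells: DT40 Tdp1-/- with stable hTDP1, 400/well. Exposure: compounds alone, ≥48 hr, 37 °C.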
* marks the source's active call; other numbers are inactive results; [ ] = remark or other dose. Unless noted, calls follow the shape of the dose curve; as a rule, active = well fitted curve in the direction sought with a large enough effect; inconclusive = small, poorly fitted or top-dose-only effect, or another doubt; inactive = no such curve, though single readings can be large; an effect the other way counts as inactive or inconclusive. Unless noted, % is scaled to controls: 0 for no effect and ±100 for the full control effect.

Results for CC1CCCN(c2ccc(C(=O)O)cc2NS(=O)(=O)c2ccc(Br)s2)C1 (configuration not stated) ?
ALOX12 inh: 5.6µM*

Results for Cc1ccc(NC(=O)c2ccco2)c(NC(=O)c2ccccc2)c1 ?
HT1080 IDH1KD tx: -9%; TDP1 cell CPT: -3%; IL-1B inflam inh: 24; HT1080-NT tox: 2%; ALOX12 inh: 0%; TDP1 cell noCPT: 6%

How did Cc1ccc(C(C)C)c(OCCNCc2ccccc2)c1 do in these assays?
HT1080 IDH1KD tx: 0%; TDP1 cell CPT: inconclusive; IL-1B inflam inh: inconclusive; HT1080-NT tox: 5%; ALOX12 inh: inconclusive; TDP1 cell noCPT: 21µM*

Results for CC(C)c1ccc(C(=O)N2CCCCC2c2cc(C(=O)Nc3ccncc3)no2)cc1 (configuration not stated) ?
HT1080 IDH1KD tx: -26%; TDP1 cell CPT: 16µM*; IL-1B inflam inh: 48; HT1080-NT tox: -9%; ALOX12 inh: 14%; TDP1 cell noCPT: 16µM*

Results for N#CCCN(Cc1ccccc1)C(C(=O)NC1CCCCC1)C1CC1 (configuration not stated) ?
HT1080 IDH1KD tx: 0%; TDP1 cell CPT: 16µM*; IL-1B inflam inh: 8; HT1080-NT tox: 13%; ALOX12 inh: 35%; TDP1 cell noCPT: 15µM*

Results for CC1CN(C(=O)c2ccc(S(=O)(=O)Nc3cccc(C(F)(F)F)c3)cc2)CC(C)O1 (configuration not stated) ?
HT1080 IDH1KD tx: -18%; TDP1 cell CPT: -28%; IL-1B inflam inh: 4; HT1080-NT tox: -8%; ALOX12 inh: -4%; TDP1 cell noCPT: inconclusive

Results for O=C(O)[C@H](CC(=O)N1C[C@H]2CCCC[C@H]2C1)Cc1ccccc1 ?
TDP1 cell CPT: 14%; TDP1 cell noCPT: -1%

How did CCOc1ccccc1NC(=O)c1c(NC(=O)Cc2ccc(OC)cc2)sc2c1CCC2 do in these assays?
TDP1 cell CPT: 8.2µM*; ALOX12 inh: inconclusive; TDP1 cell noCPT: 5.8µM*

Results for CCOC(=O)C1(C)C=C(Nc2ccc(C(N)=O)cc2)C(=O)N1c1ccccc1 (configuration not stated) ?
TDP1 cell CPT: inconclusive; ALOX12 inh: 0%; TDP1 cell noCPT: -12%

How did COC(=O)c1cn[nH]c1NC(=S)Nc1ccc(C)cc1Cl do in these assays?
HT1080 IDH1KD tx: 9%; TDP1 cell CPT: inconclusive; IL-1B inflam inh: 19; HT1080-NT tox: 1%; ALOX12 inh: -28%; TDP1 cell noCPT: inconclusive

How did Cc1ccc(C(C(=O)NCc2ccco2)N(C(=O)CNC(=O)c2cccs2)c2c(C)cc(C)cc2C)cc1 (configuration not stated) do in these assays?
HT1080 IDH1KD tx: 1%; TDP1 cell CPT: 10µM*; IL-1B inflam inh: 77; HT1080-NT tox: 8%; ALOX12 inh: 6%; TDP1 cell noCPT: 10µM*

How did c1ccc(-c2cc3c(N4CCN(c5ncccn5)CC4)ncnc3s2)cc1 do in these assays?
HT1080 IDH1KD tx: 9%; TDP1 cell CPT: inconclusive; IL-1B inflam inh: 3; HT1080-NT tox: 14%; ALOX12 inh: -13%; TDP1 cell noCPT: inconclusive

How did O=C(CCC1CCN(S(=O)(=O)c2cccc(F)c2)CC1)NCc1ccncc1 do in these assays?
ALOX12 inh: 14%

Results for COc1ccc(C)cc1NC(=O)c1nn(-c2ccccc2)cc1OC ?
HT1080 IDH1KD tx: 15µM*; TDP1 cell CPT: inconclusive; IL-1B inflam inh: -87*; HT1080-NT tox: 15µM*; ALOX12 inh: -17%; TDP1 cell noCPT: 21µM*

What do the screens show for `CC(C)Cn1c(N)c(C(=O)CSc2nc3ncc(Cl)cc3[nH]2)c(=O)n(C)c1=O`?
HT1080 IDH1KD tx: -11%; TDP1 cell CPT: inconclusive; IL-1B inflam inh: inconclusive; HT1080-NT tox: -3%; ALOX12 inh: inconclusive; TDP1 cell noCPT: 16µM*

How did Cc1cc(NC(=O)CSc2nnc(-c3ccoc3C)o2)no1 do in these assays?
HT1080 IDH1KD tx: 6.3µM*; TDP1 cell CPT: inconclusive; IL-1B inflam inh: 18; HT1080-NT tox: 11µM*; ALOX12 inh: 0%; TDP1 cell noCPT: inconclusive

What do the screens show for `Cn1ccnc1CN1C[C@@H](F)[C@@H](OCc2nc3ccncc3[nH]2)C1`?
ALOX12 inh: 98%[176 µM]

Results for CC(C)CCNc1nc2c(c(=O)n(Cc3cccc(F)c3)c(=O)n2C)n1C ?
HT1080 IDH1KD tx: inconclusive; TDP1 cell CPT: 26µM*; IL-1B inflam inh: -19; HT1080-NT tox: inconclusive; ALOX12 inh: -18%; TDP1 cell noCPT: inconclusive

What do the screens show for `Cc1ccc2cc(CCNS(=O)(=O)c3ccc(Br)cc3)c(=O)[nH]c2c1C`?
HT1080 IDH1KD tx: 0%; TDP1 cell CPT: inconclusive; IL-1B inflam inh: -23; HT1080-NT tox: -22%; ALOX12 inh: 9%; TDP1 cell noCPT: 23µM*

What do the screens show for `NNC(=O)c1ccc([N+](=O)[O-])cc1`?
ALOX12 inh: 40%

What do the screens show for `COCCCNCCOCCOc1ccc(Cl)cc1C(C)(C)C`?
HT1080 IDH1KD tx: inconclusive; TDP1 cell CPT: 16µM*; IL-1B inflam inh: -14; HT1080-NT tox: -28%; ALOX12 inh: inconclusive; TDP1 cell noCPT: 10µM*

Results for Cc1cc(Cl)c(S(=O)(=O)N2CCCC2)cc1OCC(N)=O ?
HT1080 IDH1KD tx: -6%; TDP1 cell CPT: 3%; IL-1B inflam inh: -8; HT1080-NT tox: -7%; ALOX12 inh: 17%; TDP1 cell noCPT: -3%

How did COc1ccc(-c2noc([C@H](C)O)c2C(=O)NC(C)C)cc1 do in these assays?
ALOX12 inh: -4%[176 µM]

How did CN1CCN(CCCOc2ccc(-c3ccccc3)cc2)CC1 do in these assays?
HT1080 IDH1KD tx: 16µM*; TDP1 cell CPT: inconclusive; IL-1B inflam inh: -82*; HT1080-NT tox: 23µM*; ALOX12 inh: inconclusive; TDP1 cell noCPT: 16µM*

What do the screens show for `CCOC(=O)c1c(NC(=O)c2cc(OCC)c(OCC)c(OCC)c2)sc2c1CCCCC2`?
TDP1 cell CPT: inconclusive; ALOX12 inh: 0%; TDP1 cell noCPT: 23µM*

Results for CCCCCOc1ccc(NC(=O)c2cc(SC)ccc2Cl)cc1 ?
HT1080 IDH1KD tx: -8%; TDP1 cell CPT: 23µM*; IL-1B inflam inh: 15; HT1080-NT tox: 12%; ALOX12 inh: 17%; TDP1 cell noCPT: 13µM*
